Screening data deposited in PubChem BioAssay by several laboratories.
Compounds with a hit are over-represented: about 3.2% of the library has one in this group of screens.
CHT block: inhibitors of human choline transporter CHT | High affinity choline transporter 1 (Homo sapiens), Q9GZV3 | CHT-expressing cells, membrane potential dye, choline response; active compounds read low | B-score at 10 µM | 310,000 compounds, 0.86% hits | AID 488975, 2010;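 active means B-score over 3 SD under the library average, and starting fluorescence ratio not unusually high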;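 further: choline stimulus applied at its EC90 after an EC20 pre-addition; B-score computed on integrated fluorescence ratio after choline addition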
CHT allo act: CHT positive allosteric modulators, primary screen, cell-based, membrane potential dye, choline EC20; High affinity choline transporter 1 (Homo sapiens), Q9GZV3; 310,000 compounds, 0.49% hits; AID 488977, 2010; CHT-expressing cells; active compounds read high; LV-AA mutant CHT in HEK293 cells; B-score at 10 µM;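 active means initial fluorescence not abnormally high and integrated response B-score, plate-corrected, over 3 SD above library mean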
HDAC3 inhib: HDAC3 deacetylase inhibitors, primary screen, biochemical, fluorescence, cell-free homogeneous; Histone deacetylase 3 (Homo sapiens), O15379; recombinant HDAC3, fluorogenic peptide/trypsin coupled; inhibition, % at 8.3 µM; 320,000 compounds, 0.15% hits; AID 2718, 2010; in the data active means inhibition above about 26%, passing the limit was not always enough; inconclusive means no clear call, values can overlap the other calls
TMEM16A inh: TMEM16A chloride channel inhibitors, primary screen, cell-based, HTS; Anoctamin-1 (Mus musculus), Q8BHY3; HEK293 TMEM16A/YFP iodide influx fluorescence, ionomycin; normalized B-score (activity score, 25-100; higher = stronger inhibition) at 10 µM; 310,000 compounds, 1.2% hits; AID 588511, 2011;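 active means ratio plate-corrected score three or more library SD toward inhibition, starting fluorescence score within five deviations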;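 further: score derived from kinetic fluorescence span divided by baseline fluorescence per well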
PHOSPHO1 block: PubChem AID 1565. 290,000 compounds, 1.1% hits. recombinant PHOSPHO1, absorbance phosphatase assay. inhibition, % at 13.3 µM. Phosphoethanolamine/phosphocholine phosphatase (Homo sapiens), Q8TCT1; in the data active means inhibition above about 60%
Target sequence (Q8TCT1 whole entry, looked up): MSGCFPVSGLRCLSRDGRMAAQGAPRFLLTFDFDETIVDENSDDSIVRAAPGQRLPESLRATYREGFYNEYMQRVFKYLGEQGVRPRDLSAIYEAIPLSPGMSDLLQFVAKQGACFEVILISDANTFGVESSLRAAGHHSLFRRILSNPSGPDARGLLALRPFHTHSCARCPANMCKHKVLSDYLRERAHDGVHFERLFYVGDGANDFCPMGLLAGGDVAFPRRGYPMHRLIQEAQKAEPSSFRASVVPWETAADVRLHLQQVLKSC
TMEM16A act: TMEM16A chloride channel activators or potentiators, primary screen, cell-based, HTS; HEK293 TMEM16A/YFP-H148Q/I152L, iodide quench fluorescence; active compounds read low; B-score at 10 µM; 340,000 compounds, 0.3% hits; AID 623877, 2012;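 active means fluorescence-ratio B-score plate-corrected deviation score at least 3 library SD below zero, with starting fluorescence score within 5 deviations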;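 further: channel opened by trigger with iodide after compound preincubation; score built on the fluorescence ratio of max minus min over baseline; more negative score means more quench and so TMEM16A activation or potentiation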
* marks the source's active call; other numbers are inactive results; i = inactive; ? = inconclusive; . = no result given.

SMILES	CHT block	CHT allo act	HDAC3 inhib	TMEM16A inh	PHOSPHO1 block	TMEM16A act
COc1ccc(-c2sc3ccccc3c2C#CCO)cc1	i	i	9	25*	21	i
Cc1ccc(C)n1-c1ccccc1N1CCCCC1	i	i	5	i	63*	i
O=C(c1cnn(C(=O)c2ccc(O)cc2)c1)c1ccccc1O	i	i	76*	i	20	.
CCOc1ccc2c(c1)sc1nc(C(=O)OC)cc(=O)n12	i	i	-5	i	.	i
COc1ccc([C@H]2/C=C\CN(C(=O)c3ccc(C)cc3)[C@@H](C)C(=O)N2Cc2ccc(F)cc2)cc1	i	i	17	i	.	i
O=C(c1cc(NC(=O)C23CC4CC(CC(C4)C2)C3)cc(NC(=O)C23CC4CC(CC(C4)C2)C3)c1)N1CCCCC1	i	i	2	i	-3	.
COc1ccc([C@@H]2C[C@H](c3ccccc3)Oc3cc(OC)c(OC)c(OC)c32)cc1	i	i	-3	i	11	i
CCC(=O)Nc1cccc(C2=NOC3(C2)C[C@@H](C(N)=O)N(C(=O)CC)C3)c1 (stereo partly drawn)	i	i	-3	i	26	i
Cc1cccc(N2C(=O)c3ccc(C(=O)Nc4c[nH]c(=O)[nH]c4=O)cc3C2=O)c1	i	i	5	i	0	i
COc1ccc(COC(=O)CN2C(=O)NC3(CCCC3)C2=O)cc1F	i	i	-3	i	.	i
Cc1ccc(C2CC2c2n[nH]c(=S)n2-c2ccc(Cl)cc2)cc1 (stereo not drawn)	i	i	1	i	74*	i
Cc1cccc(Nc2nc(N)nc(CN3CCN(c4ccc(F)cc4)CC3)n2)c1	i	i	-7	i	16	i
COC(=O)C(Cc1ccc(OC(=O)c2ccc(C(F)(F)F)cc2)cc1)N1Cc2ccccc2C1=O (stereo not drawn)	i	i	14	100*	20	i
Cc1noc(C)c1COc1ccc(C(=O)OCc2nnc(-c3ccc(Cl)cc3)o2)cc1	i	i	-4	i	-4	-5*
C=C(C)COc1ccc(-c2nc(N)ncc2Oc2ccc(OC)cc2)c(O)c1	i	i	9	i	18	i
COc1ccccc1-c1n[nH]c(=S)n1-c1ccccc1	i	i	8	i	89*	i
CCCCn1c(=NC(=O)c2cccnc2)c(C#N)cc2c(=O)n3cccc(C)c3nc21	i	i	-17	i	78*	i
c1ccc(-c2c(-c3ccccc3)n(Cc3ccco3)c3ncnc(NCCCn4ccnc4)c23)cc1	i	i	-9	100*	24	i
COc1cnn(-c2ccccc2)c(=O)c1SCc1ccc(Cl)c(Cl)c1	i	i	-6	i	88*	i
CN(C)Cc1c(O)ccc2occ(C(=O)c3ccccc3)c12	i	i	-8	25*	2	i
CCCCCCCCCn1c2c(c(=N)c3c1CCC3)CCCC2	.	.	.	.	16	i
Cc1cc(C)c(S(=O)(=O)c2ccccc2Cl)c(=O)[nH]1	i	i	0	i	36	i
CCCCc1nc2cc(C(=O)N3CCN(c4cnccn4)CC3)ccc2o1	-9.7*	i	-1	i	15	i
COc1cc(OC)c(N(C)S(=O)(=O)c2cccc(C(=O)OCC(=O)NCc3ccco3)c2)cc1Cl	i	i	-3	i	-25	i
CC1(C)Cc2c(sc3c2c(=N)n(Cc2ccco2)c(=O)n3CC(=O)Nc2ccccc2)CO1	i	i	1	i	6	i
SMILES	CHT block	CHT allo act	HDAC3 inhib	TMEM16A inh	PHOSPHO1 block	TMEM16A act
CCOC(=O)N1CCN(C(=O)c2ccc3c(c2)N(Cc2ccc(F)cc2)CCS3)CC1	-5.2*	i	.	i	23	i
O=C(CSc1ccccc1)NCCCN1CCOCC1	i	i	6	i	-10	-11*
CC(=O)NC1N=C(C)N(c2ccccc2)C1=O (stereo not drawn)	i	i	4	i	100*	i
Cc1ccc(-c2nn(-c3ccc(F)cc3)cc2C(=O)N2CCN(C3CCS(=O)(=O)C3)CC2)cc1 (stereo not drawn)	.	.	1	.	.	-37*
Cc1cccc(C)c1NS(=O)(=O)c1ccc(NC(=O)c2ccc(Cl)c([N+](=O)[O-])c2)cc1	i	i	13	i	-30	i
O=C(Nc1nnc(COc2ccc(Cl)cc2)s1)c1cccs1	i	i	3	i	80*	.
Cc1cccc(CCN2C(N(C)C)=NC[C@@H]2Cc2ccccc2)c1	.	.	-4	.	.	i
O=C(Nc1scc(-c2ccccc2)c1C(=O)O)c1ccco1	i	i	2	i	11	i
CCn1c(C)nnc1SCC(=O)Nc1cccc(Cl)c1	i	i	1	i	3	i
COc1ccccc1N1CCN(S(=O)(=O)CCNC(=O)Cc2ccc(F)cc2)CC1	i	i	0	i	.	i
O=C(NNc1ccc(F)cc1F)C1CCC1	i	i	-6	i	12	i
Nc1nc(SCC(=O)C23CC4CC(CC(C4)C2)C3)n[nH]1	i	i	-2	i	88*	i
CCCCCCC(=O)N(O)C1CC(=O)N(c2ccc(F)cc2)C1=O (stereo not drawn)	i	i	79*	i	25	i
Cc1ccc(CN(Cc2cc3cc4c(cc3[nH]c2=O)OCCO4)Cc2nnnn2Cc2ccco2)cc1	i	i	-6	i	30	i
Cc1c(C(=O)Oc2cccc3ccccc23)cnn1-c1ccccc1	i	i	11	100*	-6	i
Cc1cc(C(=O)CSc2nn3c(=O)c(C(C)(C)C)nnc3s2)c(C)n1-c1ccc(F)cc1	i	i	-2	i	102*	i
COC(=O)C1=C(N)c2ccccc2C1(C#N)c1ccccc1 (stereo not drawn)	i	i	-17	i	-9	-10*
CC(=O)CSc1nnc(Cc2ccc([N+](=O)[O-])cc2)o1	i	i	28*	i	-33	i
CC(=O)NS(=O)(=O)c1ccc(N=c2ssc3c2-c2cc(C)c(C)cc2NC3(C)C)cc1	i	i	3	i	4	i
Brc1ccccc1OCCCCn1cnc2ccccc21	i	i	6	100*	29	i
COCCOC(=O)C1=C(C)N(Cc2ccccc2)C(=O)NC1c1ccc(OC)cc1 (stereo not drawn)	i	i	4	100*	4	i
COc1ccc(C(=O)NCc2nnc(SCC(=O)NC3CCCC3)o2)cc1	i	i	9	i	27	i
